Tb PYK inh = qHTS of Trypanosoma Brucei Inhibitors; Potency, µM (series often up to 76.8 µM), without a hit: at the top dose activity, negative = inhibition, usual class: inhibitors; TbPYK enzyme, Kinase-Glo Plus ATP luminescence, 45 min; 0.12% of 410,000 active; AID 624173, 2012; further: nearly all actives have a fitted effect of over 50% in size
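Quantitative HTS: titrated library compounds versus trypanosomal pyruvate kinase in TEA buffer (pH 7.2) containing KCl, MgCl2, BSA and Tween-20. Reactions were initiated with ADP, 130 uM final. Kinase-Glo Plus luminescence was read after 45 min at RT.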
Sm TGR block = qHTS Assay for the Inhibitors of Schistosoma Mansoni Peroxiredoxins. Schistosoma mansoni thioredoxin glutathione reductase (TGR), Q962Y6. purified TGR, DTNB reduction, TNB absorbance 405 nm. Potency, µM (highest dose often 114 µM), for the others: at the highest dose activity change, negative = inhibition, usual class: inhibitors. 3% of 360,000 active; further: nearly all actives have a fitted effect of over 60% in size
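TGR 20 nM + NADPH 100 uM (dispensed conc.), cpd preinc 15 min RT; start with NADPH (500 uM addition) then DTNB (15 mM addition). Kinetic TNB absorbance, 405 nm filter. Four-parameter Hill fit across titration.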
FMDV inh = High Throughput Screening for Foot and Mouth Disease Virus Antivirals; FMDV antiviral cell-based qHTS; Potency, µM (doses to about 57.9 µM), without a hit: at the top dose activity change, negative = inhibition, actives largely listed as inhibitors; 1.2% of 410,000 active; calls by dose curve; tested in HEK293T cells; further: read-out not given here; nearly all actives have a fitted effect of over 45% in size
RE007 growth inh = qHTS Assay for Inhibitors of the HIV-1 protein Vpr. S. pombe RE007 Vpr strain, BacTiter-Glo ATP luminescence, 24 h. Potency, µM (top dose mostly 92.2 µM), without a hit: at the highest dose activity change, negative = less growth, most hits filed as inhibitors. 0.21% of 360,000 active. AID 651644, 2012; active means well fitted falling curve with a large enough effect; inconclusive means small, poorly fitted or top-dose-only effect; inactive means no such curve, though single readings can be large or run the other way; further: nearly all actives have a fitted effect of over 50% in size
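Fission yeast RE007 carrying one integrated HIV-1 vpr copy, seeded at OD 0.01 in PMG+AL medium with 23 nL pinned compound. Grown 24 h at 30 degrees; viability read by BacTiter-Glo luminescence after 5 min.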
The depositor's hits bear a star; ! = not active in a repeat; [ ] = another dose, or the depositor's remark. Compounds with a hit are over-represented: about 3.7% of the library has one in this group of screens. Unless noted, the call rests on the fitted dose curve; in most records, active means well fitted curve in the direction sought with a large enough effect; inconclusive means small, poorly fitted or top-dose-only effect, or another doubt; inactive means no such curve, though single readings can be large; an effect the other way counts as inactive or inconclusive. On the % scale 0 is the no-effect control and ±100 the full control effect; potency means the concentration at half of the fitted maximal effect.

For Cc1ncc2c(c1CNC(=O)c1ccc3c(c1)OCO3)CCN(C(=O)c1cn3ccccc3n1)C2 the results were FMDV inh -1%.
`O=C(NCc1ccc(F)cc1)C(c1ccccc1)c1ccccc1` gave Tb PYK inh -2%, Sm TGR block 5%, FMDV inh -7% and RE007 growth inh 0%.
`COCCn1nnnc1C(c1ccc(O)c(OC)c1)N1CCc2ccccc2C1` (configuration not stated) gave Tb PYK inh -24%, Sm TGR block 0.35µM*, FMDV inh -21% and RE007 growth inh 19%.
CN(CCCNC(=O)c1cc2c(Cl)nc3ccccc3c2s1)Cc1ccccc1 was read as Tb PYK inh -13%, Sm TGR block 20µM*!, FMDV inh -14% and RE007 growth inh -26%.
Screening Oc1cccc(-c2c3nc(c(-c4cccc(O)c4)c4ccc([nH]4)c(-c4cccc(O)c4)c4nc(c(-c5cccc(O)c5)c5ccc2[nH]5)CC4)C=C3)c1 returned Tb PYK inh -24%.
For CCCCN(CCCC)c1nc(-c2ccncc2)nc2ccccc12 the results were Tb PYK inh 31%, Sm TGR block 5%, FMDV inh 28µM* and RE007 growth inh 2%.
`Cc1ccc(NC(=S)c2nc3ccccc3[nH]2)c(C)c1` gave Tb PYK inh -3%, Sm TGR block -26%, FMDV inh -52% and RE007 growth inh inconclusive.
CC(=O)Nc1ccc(NC(=S)NC(=O)/C=C/c2ccco2)cc1 was read as Tb PYK inh -20%, Sm TGR block 18µM*, FMDV inh -7% and RE007 growth inh -19%.
Cc1ccccc1CS(=O)(=O)c1ccc(C(=O)N2CCOCC2)cc1[N+](=O)[O-] was read as Tb PYK inh -6%, Sm TGR block inconclusive, FMDV inh inconclusive and RE007 growth inh -1%.
Screening Cc1c(CNC2CCCCCC2)c(C(=O)O)c(C)n1Cc1cccc(Cl)c1 returned Tb PYK inh -5%, Sm TGR block -7% and FMDV inh 13%.
Screening Cc1cccc(/C=C/C(=O)c2ccc([N+](=O)[O-])o2)c1 returned Tb PYK inh 0%, Sm TGR block 1.6µM*, FMDV inh 25µM* and RE007 growth inh 7%.
For COc1cc(/C=C2\SC(=O)NC2=O)ccc1Oc1ccc([N+](=O)[O-])cc1[N+](=O)[O-] the results were Tb PYK inh -11%, Sm TGR block -24%, FMDV inh -3% and RE007 growth inh 4%.
CCC(CC)C(=O)Nc1ccc(S(=O)(=O)N2CCC(c3nc4ccccc4s3)CC2)cc1 was read as Tb PYK inh 0%, Sm TGR block 0% and FMDV inh -29%.
Screening O=C(CCN1CCCC1)c1cccs1 returned Tb PYK inh -1%, Sm TGR block 0%, FMDV inh 18% and RE007 growth inh -17%.
Screening CCOC(=O)c1[nH]c(C)c(/C(O)=C2\C(=O)C(=O)N(CCN(C)C)C2c2ccco2)c1C (configuration not stated) returned Tb PYK inh -4%, Sm TGR block 56µM*, FMDV inh -9% and RE007 growth inh -3%.
`COc1cccc(NC(=O)c2sc3nc(C)c(C(=O)Nc4ccc(C)cc4C)c(-c4ccc(C)o4)c3c2N)c1` gave Tb PYK inh -4%, Sm TGR block -5% and FMDV inh 4%.
For Clc1ccc(-c2nc3ccncc3[nH]2)cc1 the results were Tb PYK inh -24%, Sm TGR block -1%, FMDV inh 54% and RE007 growth inh 40µM*.
For Cc1ccccc1OCC(=O)Nc1ccc2nc(SCC(=O)N3CCCC3)sc2c1 the results were Tb PYK inh -6%, Sm TGR block 0% and FMDV inh -22%.
For CCOC(=O)c1c(C)nc2sc3c(c2c1-c1ccc(OC)cc1)NC(c1ccccc1)NC3=O (configuration not stated) the results were Tb PYK inh -4%, Sm TGR block -1%, FMDV inh inconclusive and RE007 growth inh 26%.
Screening Oc1c(Br)cc(C=Nc2ccc3nc(-c4ccccc4)[nH]c3c2)c(O)c1Br returned Tb PYK inh -9%, Sm TGR block 18µM*, FMDV inh -13% and RE007 growth inh -9%.
CCCCNC(=O)C1(C)CCCCN1Cc1ccc(OCc2ccccc2)cc1 (configuration not stated) was read as Tb PYK inh -3%, FMDV inh 0% and RE007 growth inh 7%[18.4 µM].
Screening CCCCNc1c(-c2ccc(OC)c(SC3CCCCC3)c2)nc2cc(C)ccn12 returned Tb PYK inh 2%, Sm TGR block 3%, FMDV inh 25µM* and RE007 growth inh -22%.
COC(=O)[C@]12CCCCC=C1N(Cc1ccc(Cl)cc1Cl)C(=O)[C@H](CC(=O)NCc1ccc(OC)c(OC)c1)C2 was read as Tb PYK inh 4%, FMDV inh 32µM* and RE007 growth inh 21%.
CCOc1ccc(NC(=S)NC(=O)/C=C/c2ccco2)cc1 was read as Tb PYK inh -8%, Sm TGR block 22µM*, FMDV inh 12% and RE007 growth inh -7%.
Cc1ccc(CN2CCN(CCCc3ccccc3)CC2CCO)cc1 (configuration not stated) was read as Tb PYK inh -20%, Sm TGR block -1%, FMDV inh -22% and RE007 growth inh 0%.
Screening O=C(C1=C[C@H](c2ccc3c(c2)OCO3)C[C@H](OCCCCO)O1)N1CCOCC1 returned Tb PYK inh -1%, Sm TGR block inconclusive, FMDV inh -19% and RE007 growth inh 1%.
`CC(C)c1ccccc1OCC(=O)NCC(c1cccs1)N1CCOCC1` (configuration not stated) gave Tb PYK inh 3%, Sm TGR block 2%, FMDV inh 32µM* and RE007 growth inh 13%.
For O=C(N/N=C/c1ccc(N2CCCCC2)o1)c1ccccc1[N+](=O)[O-] the results were Tb PYK inh inconclusive, Sm TGR block 4µM* and FMDV inh -18%.
Screening Cc1c(C(=O)NCc2ccc(Cl)cc2)sc2nc3n(c(=O)c12)CCCCC3 returned Tb PYK inh inconclusive, Sm TGR block 35µM* and FMDV inh -5%.
Screening CCCCN(C(=O)C1CCCC1)c1c(N)n(CC(C)C)c(=O)[nH]c1=O returned Tb PYK inh -2%, Sm TGR block 32µM*, FMDV inh -14% and RE007 growth inh -5%.
Screening Cc1ccc(C(=O)Oc2oc(-c3ccccc3)nc2C=Nc2ccc(N(C)C)cc2)cc1 returned Tb PYK inh -12%, Sm TGR block inconclusive, FMDV inh -16% and RE007 growth inh -7%.
`Cc1cccc2sc(NNC(=O)c3ccc(S(=O)(=O)N4CCCC(C)C4)cc3)nc12` (configuration not stated) gave Tb PYK inh inconclusive, Sm TGR block -17%, FMDV inh 10µM* and RE007 growth inh 15%.
